These results are taken from PubChem BioAssay (NCI).

The structures appear in SMILES notation. About 83,000 compounds went through this panel and 20% of them were active in at least one assay; those are over-represented in the sample as a whole.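 In brief: 96-well plates, 48 h treatment, single concentration, percent growth endpoint.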 Values without a mark were called inactive. The source made the active and inactive calls. The calls were made as follows: active = growth percent below 10; inactive = the rest.

Test systems include DU-145 prostate; K-562 leukemia; MALME-3M melanoma; MDA-MB-231 breast; RXF 393 renal; SF-268 CNS; SF-295 CNS; SF-539 CNS; UACC-257 melanoma; M14 melanoma; HCT-15 colon; HT29 colon; SNB-75 CNS; SNB-19 CNS; U251 CNS; PC-3 prostate; SK-MEL-5 melanoma; UACC-62 melanoma; LOX IMVI melanoma; SK-MEL-28 melanoma.
What all share (experiment): NCI-60 one-dose screen, 48 h (100 = growth as untreated, 0 = no growth, -100 = all killed)
Holding throughout (details): 10 µM unless noted

Take `Cc1n(Cc2ccc3ccccc3n2)cc[n+]1Cc1ccc2ccccc2n1`: the growth in the experiment on DU-145 prostate is 94.6%; with K-562 leukemia, 36.2%; with MALME-3M melanoma, 55.9%; in the experiment on MDA-MB-231 breast, 97.3%; in the experiment with RXF 393 renal it was 86.8%; in the experiment with SF-268 CNS, 73.5%. Besides, the growth is 87.7% in the experiment on SF-295 CNS; 67.9% in the experiment on SF-539 CNS; 42.6% with UACC-257 melanoma; 86.9% in the experiment on M14 melanoma; 100% in the experiment on HCT-15 colon; 62% with HT29 colon. In addition, the growth with SNB-75 CNS is 65.8%; in the experiment with SNB-19 CNS it was 54%; with U251 CNS it was 58.8%; with PC-3 prostate it was 55.8%; in the experiment on SK-MEL-5 melanoma, 59%; in the experiment with UACC-62 melanoma it was 73%. The results for the growth with LOX IMVI melanoma and in the experiment with SK-MEL-28 melanoma were 81.9% and 72%, respectively.

In the case of `O=C1Cc2c([nH]c3ccc([N+](=O)[O-])cc23)-c2ccccc2N1`, the growth in the experiment on DU-145 prostate is 4.56% (active); in the experiment on K-562 leukemia, 3.25% (active); with MALME-3M melanoma it was 8.75% (active); in the experiment with MDA-MB-231 breast it was 29.6%; with RXF 393 renal, 16%; in the experiment on SF-268 CNS, 10.8%. In addition, the growth was 18.7% in the experiment with SF-295 CNS; -37% (active) in the experiment with SF-539 CNS; 17.3% in the experiment on UACC-257 melanoma; 16.8% with M14 melanoma; 5.02% (active) in the experiment on HCT-15 colon; 4.95% (active) with HT29 colon. Also, the growth with SNB-19 CNS was 20.8%; with U251 CNS it was 8.97% (active); in the experiment with PC-3 prostate, 9.61% (active); in the experiment with SK-MEL-5 melanoma, -47.2% (active); in the experiment on UACC-62 melanoma, 11.4%; in the experiment on LOX IMVI melanoma it was 9.02% (active).

For `CCCc1n(Cc2ccc3ccccc3n2)cc[n+]1Cc1ccc2ccccc2c1`, the growth in the experiment on DU-145 prostate was 28.6%; in the experiment on K-562 leukemia it was 5.05% (active); with MALME-3M melanoma it was -27.3% (active); with MDA-MB-231 breast it was -5.49% (active); in the experiment on RXF 393 renal, 3.02% (active); with SF-268 CNS it was 17%. The growth in the experiment on SF-295 CNS is 4.45% (active); in the experiment on SF-539 CNS it was 12.7%; in the experiment on UACC-257 melanoma, -9.42% (active); in the experiment with M14 melanoma, 3.06% (active); in the experiment with HCT-15 colon, 82%; with HT29 colon, 3.72% (active). Also, the growth in the experiment with SNB-75 CNS is -6% (active); with SNB-19 CNS, 7.24% (active); with U251 CNS, 11.2%; in the experiment on PC-3 prostate, 5.35% (active); with SK-MEL-5 melanoma, -91.9% (active); in the experiment with UACC-62 melanoma, -46.7% (active). Further, the growth with LOX IMVI melanoma was -63.8% (active); in the experiment with SK-MEL-28 melanoma it was 9.91% (active).

Turning to `Cc1ccc(NC(=O)c2[nH]c(SCCN(C)C)nc2-c2ccc(F)cc2)cc1C#Cc1cnc2cccnn12`, the growth in the experiment with DU-145 prostate is -19% (active); in the experiment with K-562 leukemia, -37.3% (active); with MALME-3M melanoma it was -9.58% (active); in the experiment with MDA-MB-231 breast, -7.2% (active); in the experiment on RXF 393 renal it was -61.6% (active); in the experiment with SF-268 CNS, -23.4% (active). In addition, the growth in the experiment with SF-295 CNS is 93.1%; in the experiment on SF-539 CNS it was -84.4% (active); in the experiment on UACC-257 melanoma it was 12.7%; in the experiment with M14 melanoma, -75.1% (active); in the experiment with HCT-15 colon, -19.6% (active); with HT29 colon it was -14.9% (active). For the same compound, the growth in the experiment with SNB-75 CNS is -59.7% (active); in the experiment on SNB-19 CNS, 21.4%; in the experiment on U251 CNS, -58.8% (active); in the experiment with PC-3 prostate, 34%; in the experiment on SK-MEL-5 melanoma, 45.5%; in the experiment on UACC-62 melanoma, 35.8%. Besides, the growth is -49.2% (active) with LOX IMVI melanoma and -72.4% (active) in the experiment on SK-MEL-28 melanoma.

For the compound `COc1ccc2[nH]c(C(=O)OCc3ccc4cccc(O)c4n3)cc2c1`, the growth in the experiment on DU-145 prostate was -91.8% (active); in the experiment with K-562 leukemia it was -3.39% (active); in the experiment on MALME-3M melanoma, -76.2% (active); in the experiment with MDA-MB-231 breast, -70.8% (active); in the experiment with RXF 393 renal, -92.2% (active); with SF-268 CNS it was -65.6% (active). The growth with SF-295 CNS was 73.7%; in the experiment with SF-539 CNS, -92.7% (active); in the experiment on UACC-257 melanoma it was -70.7% (active); in the experiment with M14 melanoma, -75.6% (active); in the experiment with HCT-15 colon, -43.8% (active); in the experiment on HT29 colon it was -73.1% (active). For the same compound, the growth in the experiment with SNB-75 CNS is -29.1% (active); in the experiment with U251 CNS, 22.1%; in the experiment on PC-3 prostate, -55.7% (active); in the experiment on SK-MEL-5 melanoma, -56.9% (active); with UACC-62 melanoma it was -81% (active); in the experiment on LOX IMVI melanoma, -89.1% (active).

For the compound `Cc1n(Cc2ccc3ccccc3n2)cc[n+]1Cc1ccc2ccccc2c1`, the growth is 26.6% with DU-145 prostate; 11.5% in the experiment with K-562 leukemia; -30.2% (active) with MALME-3M melanoma; 2.1% (active) in the experiment on MDA-MB-231 breast; 9.37% (active) in the experiment on RXF 393 renal; 20.8% in the experiment with SF-268 CNS. In addition, the growth is 9.7% (active) in the experiment on SF-295 CNS; 14.3% in the experiment on SF-539 CNS; -15.1% (active) with UACC-257 melanoma; 18.2% with M14 melanoma; 86.8% with HCT-15 colon; 6.64% (active) in the experiment on HT29 colon. For the same compound, the growth was -2.2% (active) with SNB-75 CNS; 7.14% (active) in the experiment with SNB-19 CNS; 14% in the experiment on U251 CNS; -87.6% (active) with SK-MEL-5 melanoma; -26.6% (active) with UACC-62 melanoma; -43.7% (active) with LOX IMVI melanoma. Further, in the experiment with SK-MEL-28 melanoma, the growth was 16.1%.

For the compound `COc1ccc(C2=NN(C=O)C(c3ccc(OS(=O)(=O)c4ccc(C)cc4)c(OC)c3)C2)cc1` (stereo not drawn), the growth was 72.8% with DU-145 prostate; 16% in the experiment on K-562 leukemia; 45.9% with MALME-3M melanoma; 56.4% in the experiment with MDA-MB-231 breast; 82.7% in the experiment with RXF 393 renal; 68.7% in the experiment with SF-268 CNS. The growth was 41.6% in the experiment with SF-295 CNS; 66.9% with SF-539 CNS; 42.9% in the experiment on UACC-257 melanoma; 58.8% in the experiment on M14 melanoma; 61.8% in the experiment on HCT-15 colon; 35% with HT29 colon. In addition, the growth is 68.9% in the experiment on SNB-75 CNS; 60.3% in the experiment with U251 CNS; 48.4% in the experiment with PC-3 prostate; 6.93% (active) in the experiment with SK-MEL-5 melanoma; 50.1% in the experiment on UACC-62 melanoma; 57.3% with LOX IMVI melanoma. The growth in the experiment on SK-MEL-28 melanoma was 75.5%.

Consider `Cc1cc(Cl)c2ccc(N(C)C)cc2n1`, for which the growth in the experiment with DU-145 prostate was 113%; in the experiment with K-562 leukemia, 88.7%; with MALME-3M melanoma it was 108%; in the experiment with MDA-MB-231 breast, 102%; in the experiment on RXF 393 renal it was 95.5%; in the experiment on SF-268 CNS, 102%. The growth in the experiment on SF-295 CNS is 100%; in the experiment with SF-539 CNS, 106%; in the experiment with UACC-257 melanoma, 97.4%; in the experiment with M14 melanoma, 100%; with HCT-15 colon, 94.9%; in the experiment on HT29 colon it was 102%. Besides, the growth is 82.7% with SNB-75 CNS; 95% in the experiment on SNB-19 CNS; 92.8% in the experiment on U251 CNS; 102% with SK-MEL-5 melanoma; 101% in the experiment with UACC-62 melanoma; 96.9% in the experiment with LOX IMVI melanoma. Moreover, the growth in the experiment with SK-MEL-28 melanoma is 101%.
